Experiment [1] relates to PRMT1 (protein arginine N-methyltransferase 1). In words: small molecules binding arginine methyltransferase PRMT1 – biochemical, small-molecule microarray, 635 nm fluorescence, primary screen (AID 1088).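 Also: binding of Prmt1 protein to compounds spotted on small-molecule microarray slides.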 The settings on record: higher = more signal.
Experiment [2] is described as follows: growth effects on S. cerevisiae YJM789 – YJM789 clinical isolate, OD600, 24 h, basal, primary screen (AID 1089).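 Also: growth of clinical yeast isolate S. cerevisiae YJM 789 seeded 1000 cells per well; test concentration not given here.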 The settings on record: higher = more signal, called active from +8 up or from −8 down.
Experiment [3] is described as follows: S. pombe growth modifiers, basal conditions – strain 972, OD600, 24 h, no modulator, primary screen (AID 1090).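 Also: basal condition with compound alone and no growth modifier present; test concentration not given here.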 The settings on record: S. pombe 972 growth, higher = more signal, called active from +8 up or from −8 down.
The nature of experiment [4]: budding yeast growth modifiers under rapamycin – strain BY4716, OD600, 96 h, primary screen (AID 1091). Also: test concentration not given here. The settings on record: S. cerevisiae BY4716 + rapamycin, higher = more signal, called active from +8 up or from −8 down.
The target of experiment [5] is Torsin-1A-interacting protein 2 (Homo sapiens) (UniProt Q8NFQ8). The experiment is described as follows: small molecules binding lysate-expressed LULL1 – cell lysate, human LULL1 lysate, 635/667 nm fluorescence, primary screen (AID 1092).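 Also: probe is lysate of COS7 cells overexpressing human LULL1; score merges per-feature 667 nm fluorescence with signal-to-noise.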 The settings on record: small-molecule microarray, hLULL1 lysate binding, 635 nm fluorescence; higher = more signal.
Experiment [6] can be described thus: optical density change of DRC41 E. coli – strain DRC41, OD650, 24 h, E. coli filamentation project, primary screen (AID 1093).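 Also: MC1000 strain lacking acrAB efflux and sulA so SOS filamentation is blocked; test concentration not given here.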 The settings on record: E. coli DRC41 growth, higher = more signal, called active from +8 up or from −8 down.
A short description of experiment [7]: probe aLefty2 binding to arrayed compounds – biochemical, biotinylated probe, 635/667 nm fluorescence, primary screen (AID 1094).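 Also: score merges spot fluorescence near 667 nm with spot signal-to-noise ratio.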 The settings on record: small-molecule microarray, higher = more signal.
For experiment [8], the system named is Noggin (protein binding on small-molecule microarray). In words: small molecules binding Noggin protein – biochemical, 635/667 nm fluorescence, primary screen (AID 1095).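 Also: score merges 667 nm feature fluorescence with signal to noise over triplicate slides.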 The settings on record: 635 nm fluorescence, higher = more signal.
In experiment [9] the target is Neurogenic locus notch homolog protein 3 (Homo sapiens) (UniProt Q9UM47). In words: small molecules binding NOTCH3 protein – biochemical, 635/667 nm fluorescence, primary screen (AID 1096). The settings on record: small-molecule microarray, 635 nm fluorescence, higher = more signal.
Experiment [10] can be described thus: probe aEGFR binding to arrayed compounds – biochemical, biotinylated probe, 635/667 nm fluorescence, primary screen (AID 1097).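 Also: probe is a biotinylated anti-EGFR antibody binding compounds printed on slides; score combines fluorescence near 667 nm and signal to noise of each spot.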 The settings on record: small-molecule microarray, higher = more signal.
The subject of experiment [11] is Plasmodium falciparum Sir2 (PF13_0152, Sir2A). In words: Plasmodium falciparum Sir2A binding compounds – biochemical, small-molecule microarray, 635 nm fluorescence, primary screen (AID 1098).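 Also: score merges spot fluorescence intensity with its signal-to-noise ratio.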 The settings on record: fluorescence 635 nm, higher = more signal.
Experiment [12] is described as follows: probe aDKK1 binding to arrayed compounds – biochemical, biotinylated probe, 635/667 nm fluorescence, primary screen (AID 1099).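 Also: score merges 667nm spot fluorescence with signal to noise across triplicate slides; reference of the scale not given here.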 The settings on record: small-molecule microarray, higher = more signal.
Experiment [13] is described as follows: probe aCHRDL2 binding to arrayed compounds – biochemical, biotinylated probe, 635/667 nm fluorescence, primary screen (AID 1100). The settings on record: small-molecule microarray, higher = more signal.
Experiment [14] in a line: change in splice reporter luminescence, either direction, cell-based, HEK293, spliceosome inhibition project, primary screen (AID 1101).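 Also: HEK293 cells carrying a splicing-competent luciferase reporter gene; test concentration not given here.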 The settings on record: HEK293 splicing luciferase reporter, 24 h, higher = more signal, called active from +8 up or from −8 down.
Experiment [15] addresses Fibroblast growth factor 10 (Homo sapiens) (UniProt O15520). The experiment is described as follows: compounds binding fibroblast growth factor 10 – biochemical, small-molecule microarray, 635 nm fluorescence, primary screen (AID 1102). The settings on record: FGF10 binding, fluorescence 635 nm, higher = more signal.
For experiment [16], the system named is glycogen synthase kinase-3 (GSK3A per assay name; protocol says GSK3B). In words: compounds binding glycogen synthase kinase-3 – biochemical, small-molecule microarray, 635 nm fluorescence, GSK3A, primary screen (AID 1103). Also: the record names both GSK3A and GSK3B. The settings on record: fluorescence 635 nm, higher = more signal.
In experiment [17] the target is Epidermal growth factor receptor (Homo sapiens) (UniProt P00533). The experiment is described as follows: compounds binding epidermal growth factor receptor – biochemical, small-molecule microarray, 635 nm fluorescence, primary screen (AID 1104).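 Also: score merges 667 nm emission intensity with spot signal to noise over triplicate slides.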 The settings on record: EGFR binding, higher = more signal.
The target in experiment [18] is Follistatin-related protein 3 (Homo sapiens) (UniProt O95633). The experiment is described as follows: compounds binding follistatin-related protein 3 – biochemical, small-molecule microarray, 635 nm fluorescence, primary screen (AID 1105).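 Also: score merges emission near 667 nm and signal to noise per printed spot across three slides.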 The settings on record: FSTL3 binding, higher = more signal.
The target in experiment [19] is Dickkopf-related protein 1 (Homo sapiens) (UniProt O94907). The experiment is described as follows: small molecules binding DKK1 protein – biochemical, small-molecule microarray, 635 nm fluorescence scan, primary screen (AID 1106).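 Also: score merges emission near 667 nm with signal to noise over three replicate slides.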 The settings on record: higher = more signal.
In experiment [20] the test system is Inhibin beta A chain (activin A). The experiment is described as follows: small molecules binding activin A – biochemical, small-molecule microarray, 635 nm fluorescence scan, primary screen (AID 1107).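 Also: mouse activin A protein probed at 4.33 µg/mL on printed slides; score merges bound-protein fluorescence near 667 nm with spot signal-to-noise.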 The settings on record: INHBA, higher = more signal.

Calls of active or inactive are those of the source.

Epidermal growth factor receptor (Homo sapiens), sequence (P00533 whole entry, looked up): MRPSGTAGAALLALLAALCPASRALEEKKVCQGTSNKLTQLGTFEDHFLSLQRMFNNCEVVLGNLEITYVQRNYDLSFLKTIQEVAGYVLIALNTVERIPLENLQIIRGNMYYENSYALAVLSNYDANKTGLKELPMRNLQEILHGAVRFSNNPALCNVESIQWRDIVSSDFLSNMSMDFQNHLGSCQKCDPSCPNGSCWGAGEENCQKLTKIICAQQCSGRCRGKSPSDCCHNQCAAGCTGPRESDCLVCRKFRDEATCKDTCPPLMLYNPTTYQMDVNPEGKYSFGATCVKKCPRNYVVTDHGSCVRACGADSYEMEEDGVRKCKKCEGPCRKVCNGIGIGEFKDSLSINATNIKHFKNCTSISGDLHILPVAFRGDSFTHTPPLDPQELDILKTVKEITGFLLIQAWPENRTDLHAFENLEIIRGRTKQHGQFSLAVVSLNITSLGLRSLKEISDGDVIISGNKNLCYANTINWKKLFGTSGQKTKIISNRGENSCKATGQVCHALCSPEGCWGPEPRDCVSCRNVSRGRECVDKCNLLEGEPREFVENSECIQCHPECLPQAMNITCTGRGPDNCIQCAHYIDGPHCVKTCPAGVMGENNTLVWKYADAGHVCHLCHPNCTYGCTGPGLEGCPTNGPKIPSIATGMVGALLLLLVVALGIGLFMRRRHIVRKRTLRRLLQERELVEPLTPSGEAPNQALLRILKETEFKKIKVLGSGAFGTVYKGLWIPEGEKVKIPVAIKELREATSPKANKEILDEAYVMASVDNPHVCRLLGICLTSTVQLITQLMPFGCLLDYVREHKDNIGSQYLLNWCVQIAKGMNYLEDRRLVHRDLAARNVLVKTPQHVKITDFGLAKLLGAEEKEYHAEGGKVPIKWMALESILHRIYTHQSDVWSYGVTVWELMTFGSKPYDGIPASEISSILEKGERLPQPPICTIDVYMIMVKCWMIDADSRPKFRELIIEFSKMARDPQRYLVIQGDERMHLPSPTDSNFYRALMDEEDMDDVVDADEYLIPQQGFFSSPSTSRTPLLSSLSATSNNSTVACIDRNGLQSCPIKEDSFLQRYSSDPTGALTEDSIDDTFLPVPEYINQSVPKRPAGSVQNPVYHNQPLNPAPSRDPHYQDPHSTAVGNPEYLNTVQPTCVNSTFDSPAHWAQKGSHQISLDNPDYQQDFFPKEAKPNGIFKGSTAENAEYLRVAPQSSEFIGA
Dickkopf-related protein 1 (Homo sapiens), sequence (O94907 whole entry, looked up): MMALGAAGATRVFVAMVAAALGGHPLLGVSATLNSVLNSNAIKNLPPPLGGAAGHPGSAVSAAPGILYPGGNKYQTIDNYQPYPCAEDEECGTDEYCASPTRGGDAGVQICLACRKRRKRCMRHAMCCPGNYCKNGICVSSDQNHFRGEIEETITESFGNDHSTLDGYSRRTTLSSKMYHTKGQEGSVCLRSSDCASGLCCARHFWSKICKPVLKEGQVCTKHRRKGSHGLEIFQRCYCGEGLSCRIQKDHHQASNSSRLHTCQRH
Torsin-1A-interacting protein 2 (Homo sapiens), sequence (Q8NFQ8 whole entry, looked up): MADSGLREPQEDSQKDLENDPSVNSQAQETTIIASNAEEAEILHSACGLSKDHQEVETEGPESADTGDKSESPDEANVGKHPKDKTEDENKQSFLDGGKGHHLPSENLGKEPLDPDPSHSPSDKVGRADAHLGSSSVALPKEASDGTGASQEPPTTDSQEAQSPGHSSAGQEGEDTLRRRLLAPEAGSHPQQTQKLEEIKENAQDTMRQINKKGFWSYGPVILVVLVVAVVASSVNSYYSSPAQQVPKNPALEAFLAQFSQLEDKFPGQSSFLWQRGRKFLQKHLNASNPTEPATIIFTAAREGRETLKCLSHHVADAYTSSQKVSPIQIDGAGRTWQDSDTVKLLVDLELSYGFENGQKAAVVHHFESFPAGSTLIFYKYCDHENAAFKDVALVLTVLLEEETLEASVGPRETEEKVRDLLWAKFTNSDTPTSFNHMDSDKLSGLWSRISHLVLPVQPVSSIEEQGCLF
Neurogenic locus notch homolog protein 3 (Homo sapiens), sequence (Q9UM47 whole entry, looked up): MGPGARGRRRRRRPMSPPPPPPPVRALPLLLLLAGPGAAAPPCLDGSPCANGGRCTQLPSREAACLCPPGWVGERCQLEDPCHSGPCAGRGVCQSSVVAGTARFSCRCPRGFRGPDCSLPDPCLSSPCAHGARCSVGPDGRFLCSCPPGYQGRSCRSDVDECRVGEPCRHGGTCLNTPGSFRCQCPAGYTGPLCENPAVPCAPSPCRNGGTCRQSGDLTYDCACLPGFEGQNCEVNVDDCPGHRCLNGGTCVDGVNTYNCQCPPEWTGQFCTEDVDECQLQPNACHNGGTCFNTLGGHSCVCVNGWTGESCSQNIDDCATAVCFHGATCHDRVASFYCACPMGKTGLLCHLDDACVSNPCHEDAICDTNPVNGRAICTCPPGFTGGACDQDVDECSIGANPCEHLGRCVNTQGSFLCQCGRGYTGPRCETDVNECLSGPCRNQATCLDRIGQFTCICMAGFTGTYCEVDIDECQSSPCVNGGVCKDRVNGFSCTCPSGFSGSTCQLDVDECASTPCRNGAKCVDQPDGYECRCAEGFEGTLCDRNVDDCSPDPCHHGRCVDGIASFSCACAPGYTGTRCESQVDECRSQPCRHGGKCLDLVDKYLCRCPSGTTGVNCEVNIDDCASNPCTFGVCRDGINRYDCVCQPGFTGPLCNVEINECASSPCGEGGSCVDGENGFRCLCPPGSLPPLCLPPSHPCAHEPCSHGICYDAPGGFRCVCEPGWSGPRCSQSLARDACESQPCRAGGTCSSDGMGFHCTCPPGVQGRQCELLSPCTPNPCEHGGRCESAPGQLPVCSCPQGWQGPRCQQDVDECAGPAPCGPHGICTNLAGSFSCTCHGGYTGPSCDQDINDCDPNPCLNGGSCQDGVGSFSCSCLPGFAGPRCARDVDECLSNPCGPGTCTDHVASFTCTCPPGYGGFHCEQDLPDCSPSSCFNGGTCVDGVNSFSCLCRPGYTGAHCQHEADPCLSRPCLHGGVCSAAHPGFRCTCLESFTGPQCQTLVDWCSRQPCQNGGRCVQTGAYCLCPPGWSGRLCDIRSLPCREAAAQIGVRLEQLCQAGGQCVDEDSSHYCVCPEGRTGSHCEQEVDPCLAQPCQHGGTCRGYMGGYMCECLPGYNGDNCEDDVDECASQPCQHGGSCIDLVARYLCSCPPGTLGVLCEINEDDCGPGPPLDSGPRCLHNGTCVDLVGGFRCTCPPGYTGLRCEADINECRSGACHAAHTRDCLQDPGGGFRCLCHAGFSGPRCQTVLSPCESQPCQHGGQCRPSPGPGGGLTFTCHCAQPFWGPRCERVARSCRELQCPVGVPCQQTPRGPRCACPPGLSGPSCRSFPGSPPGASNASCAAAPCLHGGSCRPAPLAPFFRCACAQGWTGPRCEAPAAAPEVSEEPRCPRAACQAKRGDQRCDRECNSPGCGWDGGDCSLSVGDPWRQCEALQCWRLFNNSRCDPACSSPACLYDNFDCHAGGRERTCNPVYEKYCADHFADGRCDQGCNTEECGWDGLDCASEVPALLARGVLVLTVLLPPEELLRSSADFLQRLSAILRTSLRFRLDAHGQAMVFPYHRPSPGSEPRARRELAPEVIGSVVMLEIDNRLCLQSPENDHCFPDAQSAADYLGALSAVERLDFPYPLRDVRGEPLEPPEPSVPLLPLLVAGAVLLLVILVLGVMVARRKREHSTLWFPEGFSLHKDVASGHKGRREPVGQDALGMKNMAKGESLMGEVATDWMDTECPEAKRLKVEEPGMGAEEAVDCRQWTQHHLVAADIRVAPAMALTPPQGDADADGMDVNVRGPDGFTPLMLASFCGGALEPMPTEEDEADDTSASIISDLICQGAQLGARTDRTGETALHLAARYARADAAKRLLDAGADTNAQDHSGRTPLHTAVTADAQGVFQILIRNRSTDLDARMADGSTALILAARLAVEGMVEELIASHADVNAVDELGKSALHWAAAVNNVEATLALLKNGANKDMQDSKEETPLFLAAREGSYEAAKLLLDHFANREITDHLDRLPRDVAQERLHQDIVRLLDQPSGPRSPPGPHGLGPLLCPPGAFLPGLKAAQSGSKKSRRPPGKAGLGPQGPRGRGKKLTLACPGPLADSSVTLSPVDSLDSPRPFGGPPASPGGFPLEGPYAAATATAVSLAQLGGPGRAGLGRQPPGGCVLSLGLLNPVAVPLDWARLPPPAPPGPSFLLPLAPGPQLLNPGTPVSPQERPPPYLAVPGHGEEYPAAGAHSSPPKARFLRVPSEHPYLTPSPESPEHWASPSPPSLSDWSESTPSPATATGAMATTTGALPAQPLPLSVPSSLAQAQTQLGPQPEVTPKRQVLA
Follistatin-related protein 3 (Homo sapiens), sequence (O95633 whole entry, looked up): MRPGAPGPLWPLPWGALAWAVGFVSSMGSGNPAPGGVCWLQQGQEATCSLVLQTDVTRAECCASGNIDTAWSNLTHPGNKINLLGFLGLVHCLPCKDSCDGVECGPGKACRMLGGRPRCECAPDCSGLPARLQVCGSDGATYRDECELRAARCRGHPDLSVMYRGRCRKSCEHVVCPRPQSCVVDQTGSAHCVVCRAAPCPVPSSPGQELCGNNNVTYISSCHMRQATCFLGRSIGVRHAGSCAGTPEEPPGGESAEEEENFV
Fibroblast growth factor 10 (Homo sapiens), sequence (O15520 whole entry, looked up): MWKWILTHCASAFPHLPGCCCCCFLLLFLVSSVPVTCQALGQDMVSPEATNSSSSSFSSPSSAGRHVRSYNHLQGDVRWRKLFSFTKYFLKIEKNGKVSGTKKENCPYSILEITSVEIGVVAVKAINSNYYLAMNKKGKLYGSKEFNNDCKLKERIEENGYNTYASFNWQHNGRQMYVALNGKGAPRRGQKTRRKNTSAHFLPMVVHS

In the case of `CC(C)CN1C(=O)[C@@]2(Cc3ccccc31)c1ccccc1C(=O)N(C1CCCCC1)[C@H]2c1ccc(CO)cc1`, the composite z-score was 0.499 in experiment [1]; 2.01 in experiment [5]; -0.121 in experiment [7]; -0.901 in [8]; -1.35 in experiment [9]; -0.179 in [10]. The composite z-score is -0.23 in experiment [11]; 0.262 in [12]; 1.02 in [13]; -0.706 in [15]; -1.24 in experiment [16]; -0.894 in experiment [17]. Also, the composite z-score is -1.34 in experiment [18], -1.66 in experiment [19] and 0.977 in experiment [20]. In addition, the z-score is -1.6 (inactive) in experiment [2]; -1.32 (inactive) in experiment [3]; -2.34 (inactive) in experiment [4]; 1.56 (inactive) in [6]; -1.41 (inactive) in experiment [14].

As to `C=CCC(OC(C)=O)[C@@H]1[C@@H](N(Cc2cccc3ccccc23)C(=O)Cc2ccc(F)cc2)c2cc(OCCCO)ccc2N1C(=O)Cc1ccc2ccccc2c1` (stereo not given in full), the composite z-score is 0.204 in experiment [1]; 0.594 in experiment [5]; -0.0197 in [7]; -0.594 in [8]; -0.0809 in experiment [9]; -0.121 in experiment [10]. For the same compound, the composite z-score in experiment [11] is -0.182; in experiment [12], -0.0551; in experiment [13], 0.315; in [15] it was 0.2; in experiment [16], -0.236; in experiment [17] it was -0.285. The composite z-score was -0.0987 in [18], -0.619 in experiment [19] and 1.07 in [20]. Moreover, the z-score in experiment [2] was -0.167 (inactive); in experiment [3] it was 1.1 (inactive); in experiment [4], -0.276 (inactive); in experiment [6], 0.348 (inactive); in [14], -0.395 (inactive).

In the case of `CC(C)(C)OC(=O)CC[C@]1(C(=O)NCCN2CCOCC2)N=C(c2ccc(OCCCO)cc2)O[C@H]1c1ccccc1CN=[N+]=[N-]`, the composite z-score in experiment [1] was 0.82; in experiment [5], 3.06; in [7] it was -0.0384; in experiment [8], -0.541; in experiment [9], 0.343; in experiment [10] it was 0.0074. Further, the composite z-score in experiment [11] is 0.639; in [12], 0.626; in experiment [13], 0.777; in [15], -0.0042; in experiment [16], 0.813; in experiment [17], -0.243. Further, the composite z-score in [18] was -0.49; in experiment [19], -0.663; in [20], 0.82. Also, the z-score in [2] was -1.29 (inactive); in experiment [3], -0.981 (inactive); in [4], -1.35 (inactive); in [6], 1.71 (inactive); in [14], -1.59 (inactive).

As for `COc1ccc([Si](C)(C)[C@H]2[C@H](CCO)O[C@@]3(C(=O)N(Cc4ccc(N5CCCCC5=O)cc4)c4ccccc43)[C@@H]2C)cc1`, the composite z-score in [1] is 1.54; in experiment [5] it was 1.88; in experiment [7] it was -0.116; in [8] it was 0.993; in experiment [9], 1.07; in experiment [10], -0.0288. Besides, the composite z-score in experiment [11] was 1.36; in experiment [12] it was 0.175; in experiment [13], 0.37; in experiment [15], 0.345; in experiment [16] it was 0.642; in experiment [17], 0.122. The figures for the composite z-score in experiment [18], in experiment [19] and in experiment [20] were 0.55, 0.236 and 0.766, respectively. Moreover, the z-score in experiment [2] is -0.025 (inactive); in experiment [3], -0.717 (inactive); in [4], 2.28 (inactive); in experiment [6], 1.9 (inactive); in experiment [14], 1.23 (inactive).

Take `CC(C)[Si](OCC[C@H]1O[C@]2(C(=O)N(Cc3ccccc3)c3ccccc32)[C@@H](C)[C@@H]1[Si](C)(C)O)(C(C)C)C(C)C`: the composite z-score is 0.489 in [1]; 0.414 in [5]; -0.149 in experiment [7]; -0.139 in [8]; -0.0636 in experiment [9]; -0.109 in experiment [10]. Also, the composite z-score in experiment [11] is 0.54; in experiment [12], -0.0907; in experiment [13], -0.0768; in experiment [15], -0.189; in experiment [16], -0.922; in experiment [17] it was -0.102. Moreover, the composite z-score was -0.0398 in experiment [18], 0.0477 in [19] and 0.438 in experiment [20]. In addition, the z-score was 1.11 (inactive) in experiment [2]; -0.259 (inactive) in [3]; 1.24 (inactive) in experiment [4]; 1.05 (inactive) in experiment [6]; 0.467 (inactive) in [14].
